Hit rate of the full screen: of about 60,000 compounds, about 65 (0.1%) were called active. The list comes from a sample in which actives are over-represented; it also holds similar structures and randomly drawn compounds. Entries that show only a call come without a potency. Values without a mark were called inactive. Calls follow the shape of the dose curve; as a rule, active = well fitted inhibition curve with a large enough effect; inconclusive = small, poorly fitted or top-dose-only effect; inactive = no such curve, though single readings can be large or run the other way.
Potency is read from the fitted curve at half-maximal effect.

Ubiquitin carboxyl-terminal hydrolase 2 (Homo sapiens), sequence (O75604 whole entry, looked up): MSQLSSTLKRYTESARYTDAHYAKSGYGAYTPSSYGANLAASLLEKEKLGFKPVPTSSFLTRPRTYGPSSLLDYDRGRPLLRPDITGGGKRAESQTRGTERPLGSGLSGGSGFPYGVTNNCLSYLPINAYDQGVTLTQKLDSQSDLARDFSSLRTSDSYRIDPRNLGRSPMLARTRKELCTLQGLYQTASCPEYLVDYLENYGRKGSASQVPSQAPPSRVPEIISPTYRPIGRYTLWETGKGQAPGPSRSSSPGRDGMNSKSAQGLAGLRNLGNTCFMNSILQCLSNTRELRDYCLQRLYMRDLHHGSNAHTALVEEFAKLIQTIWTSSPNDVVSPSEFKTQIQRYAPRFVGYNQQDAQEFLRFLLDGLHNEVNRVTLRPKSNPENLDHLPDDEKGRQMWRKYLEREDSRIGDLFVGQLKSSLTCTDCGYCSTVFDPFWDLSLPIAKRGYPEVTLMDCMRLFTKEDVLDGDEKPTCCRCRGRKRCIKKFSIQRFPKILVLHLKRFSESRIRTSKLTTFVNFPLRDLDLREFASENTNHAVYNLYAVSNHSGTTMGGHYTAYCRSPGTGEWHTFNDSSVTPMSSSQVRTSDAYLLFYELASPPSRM

The test has as its target Ubiquitin carboxyl-terminal hydrolase 2 (Homo sapiens) (UniProt O75604). The test can be described thus: qHTS Assay for Inhibitors of Ubiquitin-specific Protease USP2a. Also: nearly all actives have a fitted effect of over 60% in size. The following applies: USP2a enzymatic assay; Potency: qHTS inhibition; series mostly up to 38.3 µM. An outline of the steps: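 Coupled readout: USP2-cleaved Ub-PLA2 (20nM final) turns over NBD C6-HPC (20uM final), Ex 460nm/Em 535nm after 2.5 h, time-zero read flagging artifacts. Enzyme (20nM final, pH 8.0 Tris) given 30 min RT with compound first; NEM defines full inhibition.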
(In general: In qHTS, concentration-response curves come from the screen itself.)
`O=C(NCc1ccc2c(c1)OCO2)c1cc2c(s1)CS(=O)(=O)C2`: the activity change, negative = inhibition entry was “inactive”.
Same read-out and setting: in the case of `Cc1nnc(SCCCn2c(N3CCCCC3)nc3c2c(=O)[nH]c(=O)n3C)s1` it was “inactive”; in that of `C=CCn1c(CSc2nc3ccccc3s2)nnc1SCC(=O)NCc1ccco1`, “inactive”.
The same measure, in the same setting: the same measure for `CC(=NCc1ccco1)C1=C(O)c2ccccc2C1=O`: “inactive”.
With `CN1CCCC1CCO[C@@](C)(c1ccccc1)c1ccc(Cl)cc1` (some centres not stated), the activity change, negative = inhibition entry is “inactive”.
For `Cc1cc(=O)n2nc(N3CCCC(C(=O)N4CCN(C)CC4)C3)sc2n1` (configuration not stated), the activity change, negative = inhibition result is “inactive”.
Still for that read-out and setting: in the case of `Cc1nonc1NC(=O)c1ccccc1Br` it was “inactive”; in that of `Cc1oc(-c2ccccc2F)nc1CS(=O)(=O)CC(=O)NCCCN(C)C1CCCCC1`, “inactive”; in that of `COCCCN1C(=O)C(=O)/C(=C(/O)c2ccc3c(c2)CC(C)O3)C1c1cccnc1` (configuration not stated), “inactive”.
Still for that read-out and setting: the same measure for `COc1ccccc1CCn1c(=O)c(-c2cn(C)c3ccccc23)nc2cncnc21`: “inactive”; for `Cc1ccc(NC(=O)C2CC(c3ccc(F)cc3)=NO2)cc1` (configuration not stated): “inactive”.
Same read-out and setting: in the case of `Cc1cccc2c3c(ccc12)C1=C(C(=O)C3=O)C(C)CO1` (configuration not stated) it was “inactive”; in that of `O=C1NS(=O)(=O)c2ccccc21`, “inactive”.
For the compound `Oc1ccc2c(c1)OCC1c3cc4c(cc3OC21)OCO4` (configuration not stated), the activity change, negative = inhibition result was “inactive”.
On the same count and under the same terms, in the case of `COC(=O)c1cccc(NC(=O)CSc2nc(C)cc(=O)[nH]2)c1` it was “inactive”.
Take `CN1C(=O)C[C@H](c2ccccc2)C1=O`: the activity change, negative = inhibition result is “inactive”.
Same read-out and setting: the same measure for `CC1(C)OC2CO[C@]3(COS(N)(=O)=O)OC(C)(C)OC3C2O1` (some centres not stated): “inactive”; for `COc1ccc2occ(C(=O)c3ccc(N=C(C)N(C)C)cc3)c2c1`: “inactive”; for `CCOC(=O)C1CCN(C(=O)Cc2c(C(=O)O)[nH]c3ccccc23)CC1`: “inactive”.
Still for that read-out and setting: in the case of `CC(C)(O)CCC(O)[C@@](C)(O)C1CC[C@]2(O)C3=CC(=O)C4CC(O)C(O)C[C@]4(C)C3CC[C@]12C` (some centres not stated) it was “inactive”.
Still for that read-out and setting: the same measure for `Fc1cccc(/C=N\N=C/c2cccc(F)c2)c1`: “inactive”.
As for `COc1cc(OC)c(NC(=O)c2ccc(Br)o2)cc1Cl`, the activity change, negative = inhibition is 12% [at 7.66 µM].
Same read-out and setting: in the case of `CCOC(=O)C1=C(C)NC(C)=C(C(=O)OCC)C1C1=COCCO1` it was “inactive”.
The same measure, in the same setting: in the case of `Cc1cc(C)c(C#N)c(SCc2ccc3c(c2)OCO3)n1` it was “inactive”; in that of `COc1nc(Oc2ccc(=O)n(C)n2)nc(N(C)C)n1`, “inactive”.
Same read-out and setting: the same measure for `CSCCC1NC2(C(=O)Nc3ccc(Cl)cc32)[C@@H]2C(=O)N(C3CCCC3)C(=O)[C@H]12` (some centres not stated): “inactive”.
`CCS(=O)(=O)N1CCCC(C(=O)NCCCN(C)Cc2ccccc2)C1` (configuration not stated): the activity change, negative = inhibition entry was “inactive”.
The same measure, in the same setting: the same measure for `CC1(C)CC(=O)C=C(NCCCN2CCCC2=O)C1`: “inactive”; for `COC(=O)CC1C(C)(C)C(OC(C)=O)C2CC3=C4CC(=O)OC(c5ccoc5)[C@]4(C)CCC3[C@@]1(C)C2=O` (some centres not stated): “inactive”.
On the same count and under the same terms, the same measure for `c1csc(-c2cn3c(n2)SCC3)c1`: “inactive”; for `Cc1c(S(=O)(=O)O)oc2c1C(=O)C(=O)c1c-2ccc2c1CCCC2(C)C`: “inactive”; for `CCCS(=O)(=O)N1CCCC(C(=O)NCCN2CCCCC2C)C1` (configuration not stated): “inactive”.
The same measure, in the same setting: the same measure for `O=C(NC1CCN(Cc2ccccc2)CC1)c1ccccc1F`: “inactive”; for `CCCCCCOC(=O)NCC(O)c1ccccc1` (configuration not stated): “inactive”; for `CS(=O)(=O)N1CCC2(CCN(c3ccncc3)CC2)CC1`: “inactive”.
Turning to `C/C(=C\C(=O)c1ccc(Br)cc1)N1CCCCC1`, the activity change, negative = inhibition entry was “inactive”.
On the same count and under the same terms, the same measure for `COCCCN1C(=O)c2ccc(C(=O)Nc3ccc(OC)cc3OC)cc2C1=O`: “inactive”; for `COc1ccc(OC)c(NC(=O)CSc2nc(N)c(-c3ccccc3)c(=O)[nH]2)c1`: “inactive”; for `COC1[C@H](OC(N)=O)C(O)[C@H](Oc2ccc3c(O)c(NC(=O)c4ccc(O)c(CC=C(C)C)c4)c(=O)oc3c2C)OC1(C)C` (some centres not stated): “inactive”.
The same measure, in the same setting: in the case of `COc1ccc(CCC(=O)c2c(O)cc(OC3OC(CO)C(O)C(O)C3O[C@@H]3OC(C)C(O)C(O)C3O)cc2O)cc1O` (some centres not stated) it was “inactive”.
On to `O=C(NCc1cccnc1)c1cn(-c2ccccc2)nc1-c1cccs1`, for which the activity change, negative = inhibition entry is “inactive”.
On the same count and under the same terms, in the case of `O=C(O)c1ccc(F)c(S(=O)(=O)Nc2ccccc2)c1` it was “inactive”; in that of `CC1CCN(C(=O)Cn2cc(C(=O)c3ccco3)c3ccccc32)CC1`, “inactive”.
On the same count and under the same terms, the same measure for `c1cncc(CNc2ccnc(-c3ccc4c(c3)OCO4)n2)c1`: “inactive”; for `CCCN1Cc2cccc(C(=O)NCc3ccccc3)c2C1=O`: “inactive”.
Same read-out and setting: in the case of `COc1ccc(CNC2CCCCC2)cc1` it was “inactive”.
Take `CN1CCCc2cc(C#N)c(=O)[nH]c21`: the activity change, negative = inhibition was 2.48% [at 7.66 µM].
Turning to `Cc1ccc(C)c(NC(=O)C2CC(=O)N(C(C)C)C2)c1` (configuration not stated), the activity change, negative = inhibition result was “inactive”.
`CC(C)NC(=O)N1CCCC2(CCN(C(=O)c3cccn3C)CC2)C1`: the Potency was 10 µM (active).
As to `O=C(O)c1ccc(COCC(F)(F)F)cc1`, the activity change, negative = inhibition result is “inactive”.
On the same count and under the same terms, the same measure for `CCCCN(C)Cc1c(C)[nH]c2ccc(Cl)cc2c1=O`: “inactive”; for `Cc1c(O)cc(O)c2c(=O)c(-c3ccc(O)cc3)coc12`: “inactive”.
Turning to `Cc1cc(=O)[nH]c(=S)[nH]1`, the activity change, negative = inhibition result was “inactive”.
Same read-out and setting: the same measure for `COc1cccc(C2/C(=C(/O)c3ccc(F)cc3)C(=O)C(=O)N2CCN(C)C)c1` (configuration not stated): 4.13% [at 7.66 µM].
The same measure, in the same setting: in the case of `COc1cccc(C(CC(=O)NCCN2CCOCC2)NS(=O)(=O)c2ccc(C)cc2)c1OC` (configuration not stated) it was “inactive”; in that of `NC(=O)C1CC=CCC1C(=O)OCC(Cl)=C(Cl)Cl` (configuration not stated), “inactive”; in that of `C/C=C(/C)C(=O)OC1Cc2c(ccc3ccc(=O)oc23)OC1(C)C` (configuration not stated), “inactive”.
Same read-out and setting: the same measure for `Nc1nc2c(nc(Cl)n2C2OC(CO)C(O)C2O)c(=O)[nH]1` (configuration not stated): “inactive”; for `CCOC(=O)N1CCN(C(=O)COc2ccc(Br)cc2)CC1`: 10.7% [at 7.66 µM].
For `O=C1CCC(=O)N1CCOP1(=O)COc2ccccc2OC1`, the activity change, negative = inhibition entry was “inactive”.
Still for that read-out and setting: in the case of `O=C(NCc1ccc(Cl)c(Cl)c1)c1cccnc1` it was 8.48% [at 7.66 µM].
On the same count and under the same terms, the same measure for `COc1ccc(-c2ccc(-c3noc(-c4ccncc4)n3)c(OC)n2)cc1`: “inactive”; for `COc1ccc(N(C(=O)c2cccnc2)S(=O)(=O)c2ccc3c(c2)n(C)c(=O)n3C)cc1`: “inactive”.
The same measure, in the same setting: the same measure for `CCCn1c(O)c(CN2CCCC(C)C2)c(C)c(C#N)c1=O` (configuration not stated): “inactive”; for `Cn1c(=O)c2cn(-c3cccc4ccccc34)cc2n(C)c1=O`: “inactive”; for `CC(C)OCCCNC(=O)C1CC(=O)N(C2CCCCCCC2)C1` (configuration not stated): “inactive”.
With `CCc1ccc2oc(=O)cc(CN3CCCCC3C)c2c1` (configuration not stated), the activity change, negative = inhibition entry was “inactive”.

(Values after PubChem BioAssay AID927 (National Center for Advancing Translational Sciences (NCATS), 2007).)
